In PMC4336329 (PLoS ONE, 2015):
In all, about 310,000 compounds went through this assay and about 14,000 (4.5%) showed an effect of 50% or more. The effect is printed as a negative number. Many of the other results were omitted from the sample, so strong results are more common in it than they were.

target: human ether-à-go-go-related gene (hERG) potassium channel (human, UniProt Q12809); test: primary screen, population patch clamp on CHO cells stably expressing hERG; higher = less effect of the substance
Sequence (Q12809 whole entry, looked up): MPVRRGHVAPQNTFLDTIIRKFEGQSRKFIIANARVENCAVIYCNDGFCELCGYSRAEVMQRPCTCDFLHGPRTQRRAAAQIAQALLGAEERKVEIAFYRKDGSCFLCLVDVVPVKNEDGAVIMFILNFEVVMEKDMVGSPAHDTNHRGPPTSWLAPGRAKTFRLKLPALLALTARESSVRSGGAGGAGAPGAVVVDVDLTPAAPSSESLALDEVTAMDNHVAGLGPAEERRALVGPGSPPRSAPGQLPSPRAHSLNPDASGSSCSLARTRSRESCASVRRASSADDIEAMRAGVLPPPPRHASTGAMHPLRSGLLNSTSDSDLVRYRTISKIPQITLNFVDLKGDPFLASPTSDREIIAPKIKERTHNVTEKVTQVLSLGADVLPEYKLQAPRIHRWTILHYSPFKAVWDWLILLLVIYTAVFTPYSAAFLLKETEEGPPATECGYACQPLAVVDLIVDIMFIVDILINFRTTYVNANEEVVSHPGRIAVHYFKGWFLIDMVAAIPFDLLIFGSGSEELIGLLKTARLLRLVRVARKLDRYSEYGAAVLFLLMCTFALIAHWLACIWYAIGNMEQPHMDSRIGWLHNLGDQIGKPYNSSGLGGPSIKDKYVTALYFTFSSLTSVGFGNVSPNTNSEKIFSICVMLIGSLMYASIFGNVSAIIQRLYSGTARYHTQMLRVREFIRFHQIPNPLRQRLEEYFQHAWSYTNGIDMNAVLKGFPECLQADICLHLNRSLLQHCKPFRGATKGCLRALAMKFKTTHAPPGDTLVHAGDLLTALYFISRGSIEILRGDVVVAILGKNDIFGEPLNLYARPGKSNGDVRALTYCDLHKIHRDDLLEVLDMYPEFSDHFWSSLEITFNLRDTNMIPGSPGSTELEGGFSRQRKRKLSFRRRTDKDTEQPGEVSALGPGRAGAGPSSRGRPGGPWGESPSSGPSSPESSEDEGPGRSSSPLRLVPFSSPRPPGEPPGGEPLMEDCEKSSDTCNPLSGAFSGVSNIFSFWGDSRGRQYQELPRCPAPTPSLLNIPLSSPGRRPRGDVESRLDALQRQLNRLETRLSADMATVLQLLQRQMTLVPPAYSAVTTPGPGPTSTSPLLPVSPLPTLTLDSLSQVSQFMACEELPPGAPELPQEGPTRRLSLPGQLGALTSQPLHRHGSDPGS
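Also: peak tail current of the secondary pulse compared with the same well before compound.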

| SMILES | hERG current change (%, negative = inhibition) at 10uM [%] |
| --- | --- |
| COc1ccc(CN2CCN(C(C)C(=O)N3CCc4ccccc43)CC2)cc1OC (stereo not shown) | -74 |
| CCn1c(SC/C=C/c2ccccc2)nnc1-c1cccs1 | -66.3 |
| CCN1CCCC1CNC(=O)c1cc2cc(F)ccc2[nH]1 (stereo not shown) | -73.3 |
| Cc1nnc(NC(=O)C2CCN(C(=O)c3ccco3)CC2)s1 | 13.4 |
| Cc1ccc(-c2nnc(N3CC(C)OC(C)C3)c3ccccc23)cc1 (stereo not shown) | -20.6 |
| COCCn1nc2cc(C(=O)NCc3cc(C(F)(F)F)cc(C(F)(F)F)c3)ccc2c1OC | 21.8 |
| CCSc1nnc2c(n1)OC1(CCCC1)Nc1ccccc1-2 | 2.61 |
| Cc1ccccc1C(=O)Nc1cccc(-c2ccc3nncn3n2)c1 | -2.94 |
| O=C(COc1ccccc1)c1cn(Cc2ccccc2)c2ccccc12 | 7.62 |
| O=C(NC(=S)Nc1ccc(CN2CCOCC2)cc1)c1ccc2c(c1)OCCO2 | -13.9 |
| CCCCCCCCNC(=O)CCNC(=O)c1ccc(C(C)(C)C)cc1 | 8 |
| Cl.O=C(c1ccco1)N1CCN(CCOCCOc2cccc3ccccc23)CC1 | -62.5 |
| CCN1CCN(c2nc(Nc3ccc(C)c(C)c3)nc(N)c2[N+](=O)[O-])CC1 | -75 |
| COCCn1c(CN(C)Cc2ccccc2)nc2c1c(=O)n(C)c(=O)n2C | -6.15 |
| CC(C)c1cc(CNC(=O)CC2C(=O)NCCN2CC2CCCCC2)on1 (stereo not shown) | 11.2 |
| CC(=O)OC(C(=O)NCc1ccc(F)cc1)c1ccccn1 (stereo not shown) | 4.52 |
| O=C(c1cccc(-n2cccc2)c1)N1CCN(S(=O)(=O)c2ccc(F)cc2)CC1 | -34.7 |
| COc1ccc(N2CCN(CCNC(=O)CCN3C(=O)COc4ccccc43)CC2)cc1 | -47 |
| CCN(CC(=O)NCc1cccs1)C(=O)/C=C/c1ccc(C)cc1 | -29.4 |
| CC(NC(=O)CCNC(=O)c1ccc(Br)cc1)c1ccc(S(N)(=O)=O)cc1 (stereo not shown) | 15.3 |
| CN(CC(=O)Nc1ccc(Cl)c(Cl)c1)C(=O)CC1OC(=O)c2ccccc21 (stereo not shown) | -70.3 |
| Cc1c(C(=O)N2CCCC2)c(S(=O)(=O)Nc2cccc(Br)c2)c(C)n1C | 6.99 |
| Cc1ccc(Nc2nc(CSc3nnnn3-c3ccccc3)cs2)cc1 | 14.7 |
| CN(C)S(=O)(=O)c1ccc(NC(=O)CN2CCOCC2)cc1 | 9.72 |
| Cc1ccc(S(=O)(=O)CC(=O)Nc2nc(-c3ccccc3)cs2)cc1 | -38 |
| CCCCCn1c(=O)[nH]c2cc(C(=O)Nc3ccc(OC)cc3)ccc2c1=O | 14.9 |

| SMILES | hERG current change (%, negative = inhibition) at 10uM [%] |
| --- | --- |
| CCOC(=O)N1CCN(c2cc(C)c([N+](=O)[O-])cc2F)CC1 | -8.16 |
| Cc1cc(C)c2nc(N(CCCN(C)C)C(=O)c3ccc4c(c3)CCCC4)sc2c1.Cl | -3.72 |
| O=C(COc1ccc(Cl)cc1)N1CCCC1 | -7.47 |
| COc1ccc(-c2ccc(OC)cc2)cc1 | 7.51 |
| Cc1ccc(C)c(NC(=O)COC(=O)Cc2ccsc2)c1 | 33.1 |
| O=C(O)CC/C(=N\NC(=O)CNC(=O)c1ccc(F)cc1)c1ccccc1 | 9.42 |
| CCOC(=O)CCC(=O)N1CCOCCOCCN(C(=O)CCC(=O)OCC)CCOCC1 | -7.63 |
| C=CCn1c(SCC(=O)Nc2cc(C)on2)nc2sc(CC)cc2c1=O | 1.3 |
| O=C(c1cccnc1Cl)N(Cc1ccccc1)Cc1ccccc1 | -17.7 |
| O=C(O)C(=O)O.O=C(c1ccc(F)cc1)N1CCN(C2CCCCC2)CC1 | -62.1 |
| CN1C(=O)/C(=C2\SC(=S)N(C(CCC(=O)O)C(=O)O)C2=O)c2ccccc21 (stereo not shown) | 13 |
| CC(C)C(=O)N1CCN(c2nc(-c3ccc(Cl)cc3)cs2)CC1 | -82.5 |
| Cc1cccc(CCNC(=O)CCNS(=O)(=O)c2cc(Br)cnc2N)c1 | -5.7 |
| COc1ccccc1N(CC(=O)NCc1ccccc1)C(=O)CCC(=O)Nc1cc(C)ccn1 | -9.35 |
| COc1cccc(NC(=O)C2C3C=CC(C3)C2C(=O)O)c1 (stereo not shown) | 8.61 |
| O=C(COC(=O)CNC(=O)c1ccc([N+](=O)[O-])o1)Nc1ncc(Cl)cc1Cl | -54.9 |
| Cn1c(N)c(C(=O)COC(=O)COc2ccc(C#N)cc2)c(=O)n(C)c1=O | -24 |
| CN(C)CCNc1oc(/C=C/c2ccccc2)nc1C#N | -29.2 |
| O=C(CCCn1c(=O)c2sccc2n(CC(=O)NCc2ccco2)c1=O)NCc1ccco1 | -6.69 |
| Cc1cccc(Oc2ccc(N)cc2)c1 | -12 |
| O=C(c1ccco1)N1CCN(C(=O)c2cnn(-c3ccc(Cl)cc3)c2C2CCNCC2)CC1 | 15 |
| CCOC(=O)CSc1nc2ccccc2c(=O)n1CCN1CCOCC1 | -50.3 |
| CN(C)c1ccc(/C=C/c2cccc[n+]2[O-])cc1 | 19.7 |
| CCOC(=O)CSc1nnc(CNc2ccc(Cl)cc2)n1Cc1ccccc1 | -21.8 |
| CCOC(=O)c1c(C)sc2c1N(C(=O)CN1CCOCC1)c1cc(Cl)ccc1S2 | -21.5 |
| Cc1c(C(=O)N2CCN(c3ccccn3)CC2)oc2ccccc12 | -28 |
